Assay results reported in PubChem BioAssay AID1159580 (chemical genetic matrix, 2015).
“And” between values parts separate entries of the source, which are not always exact repeats. Equal values may be shown once. Hit rate of the full screen: of about 5,500 compounds, about 2,000 (36%) were called active. About 18% were inconclusive and are not listed. Cut-off read from the data, not from the text of the source: active = normalized growth mostly below about 0.91 (no sharp cut-off); inconclusive = no clear call, values can overlap the other calls; inactive = mostly above about 0.92. The list shows a part of the results.

Test: chemical genetic growth profiling, strain panel (AID 1159580);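 note: tested at 20 µM; growth read once vehicle control cultures reached saturation at 30 °C; 1 = growth at the plate median or of vehicle wells; lower values mean less growth of the strain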
Conditions: S. cerevisiae deletion strains, growth OD

Measured: normalized growth

COC(=O)/C(=C1\OC(=O)C(c2ccccc2)=C1O)c1ccccc1
inactive: locus YAL013W, strain DEP1, active compounds read low 1.01 | locus YAL021C, strain ccr4, active compounds read low 0.979 | locus YAL026C, strain drs2, active compounds read low 0.979 | locus YAL030W, strain snc1, active compounds read low 0.981 | locus YBL061C, strain skt5, active compounds read low 0.977 | locus YBR009C, strain hhf1, active compounds read low 1 | locus YBR021W, strain FUR4, active compounds read low 0.963 | locus YBR023C, strain chs3, active compounds read low 0.976 | locus YBR171W, strain sec66, active compounds read low 0.987 | locus YBR229C, strain ROT2, active compounds read low 0.993 | locus YBR231C, strain swc5, active compounds read low 0.985 | locus YBR279W, strain paf1, active compounds read low 0.984 | locus YCL011C, strain gbp2, active compounds read low 0.979 | locus YCL016C, strain dcc1, active compounds read low 0.981 | locus YCL029C, strain bik1, active compounds read low 0.987 | locus YCL061C, strain MRC1, active compounds read low 0.966 | locus YCL069W, strain vba3, active compounds read low 0.968 | locus YCR088W, strain abp1, active compounds read low 0.962 | locus YDL005C, strain med2, active compounds read low 0.974 | locus YDL035C, strain GPR1, active compounds read low 1 | locus YDL040C, strain nat1, active compounds read low 0.969 | locus YDL074C, strain BRE1, active compounds read low 1.03 | locus YDL101C, strain DUN1, active compounds read low 1.01 | locus YDL134C, strain PPH21, active compounds read low 0.998 | locus YDL185W, strain tfp1, active compounds read low 0.987 | locus YDL192W, strain arf1, active compounds read low 1 | locus YDR001C, strain nth1, active compounds read low 0.958 | locus YDR069C, strain doa4, active compounds read low 1.01 | locus YDR101C, strain arx1, active compounds read low 1 | locus YDR137W, strain rgp1, active compounds read low 0.967 | locus YDR150W, strain NUM1, active compounds read low 0.987 | locus YDR159W, strain sac3, active compounds read low 0.974 | locus YDR162C, strain NBP2, active compounds read low 1.02 | locus YDR195W, strain ref2 0.943 | locus YDR297W, strain sur2, active compounds read low 0.977 | locus YDR318W, strain mcm21, active compounds read low 0.986 | locus YDR334W, strain swr1, active compounds read low 0.971 | locus YDR335W, strain msn5, active compounds read low 0.982 | locus YDR388W, active compounds read low 0.993 | locus YDR392W, strain spt3, active compounds read low 0.972 | locus YDR502C, strain sam2, active compounds read low 1.01 | locus YEL003W, strain gim4, active compounds read low 0.985 | locus YEL037C, strain rad23, active compounds read low 0.973 | locus YEL061C, strain CIN8 (second series), active compounds read low 0.964 | locus YEL061C, strain CIN8, active compounds read low 0.984 | locus YER015W, strain faa2, active compounds read low 0.967 | locus YER016W, strain bim1, active compounds read low 0.984 | locus YER110C, active compounds read low 0.997 | locus YER111C, strain swi4, active compounds read low 0.976 | locus YER155C, strain BEM2 (second series), active compounds read low 1 | locus YER155C, strain BEM2, active compounds read low 0.994 | locus YER167W, strain BCK2, active compounds read low 0.999 | locus YFR010W, strain ubp6, active compounds read low 0.991 | locus YGL078C, strain dbp3, active compounds read low 0.993 | locus YGL086W, strain mad1, active compounds read low 1.01 | locus YGL167C, strain pmr1, active compounds read low 0.951 | locus YGL173C, strain kem1, active compounds read low 0.993 | locus YGL227W, strain vid30, active compounds read low 0.977 | locus YGL240W, strain doc1, active compounds read low 1.02 | locus YGL248W, strain PDE1, active compounds read low 1 | locus YGL253W, strain hxk2, active compounds read low 0.968 | locus YGR078C, strain PAC10, active compounds read low 1.03 | locus YGR135W, strain pre9, active compounds read low 0.995 | locus YGR229C, strain SMI1, active compounds read low 0.98 | locus YGR252W, strain gcn5, active compounds read low 0.984 | locus YHR013C, strain ard1, active compounds read low 0.963 | locus YHR027C, strain rpn1, active compounds read low 0.976 | locus YHR030C, strain SLT2, active compounds read low 0.99 and 0.914 | locus YHR079C, strain IRE1 (second series), active compounds read low 0.991 | locus YHR079C, strain IRE1, active compounds read low 0.912 | locus YHR094C, strain hxt1, active compounds read low 0.989 | locus YHR129C, strain ARP1, active compounds read low 0.989 | locus YHR142W, strain chs7, active compounds read low 0.93 | locus YHR200W, strain rpn10, active compounds read low 0.988 | locus YIL066C, strain RNR3, active compounds read low 1.01 | locus YIL073C, strain SPO22, active compounds read low 1.05 | locus YIL125W, strain kgd1, active compounds read low 0.974 | locus YIR030C, strain dcg1, active compounds read low 0.998 | locus YJL092W, strain hpr5, active compounds read low 0.959 | locus YJL095W, strain BCK1 (second series), active compounds read low 0.973 | locus YJL095W, strain BCK1, active compounds read low 1.05 and 0.936 | locus YJL115W, strain asf1, active compounds read low 0.974 | locus YJL129C, strain trk1, active compounds read low 0.917 | locus YJL134W, strain LCB3, active compounds read low 0.991 | locus YJL154C, strain vps35, active compounds read low 0.957 | locus YJL164C, strain tpk1, active compounds read low 0.986 | locus YJL166W, strain qcr8, active compounds read low 0.993 | locus YJL168C, strain set2, active compounds read low 0.996 | locus YJL187C, strain SWE1 (second series), active compounds read low 1.04
